# Data published in PubChem BioAssay.
# Records with an inconclusive call do not appear. For some assays here: Results with a measured potency or affinity are listed apart. Calls of active or inactive are those of the source. Unless noted, the rule behind the calls is not given here.
# Tests used:
# [1] = liver-stage malaria parasite growth inhibition, primary screen, cell-based, HepG2, luciferase luminescence, HepG2 viability (AID 624349; in the data active = parasite load remaining mostly below about 12%, no sharp cut-off; inactive = mostly above about 10%;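 note: 100% = mean of DMSO negative control wells on the same plate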); conditions: P. berghei liver stage in HepG2, luciferase luminescence, concentration not given here; parasite load remaining: stronger effect = lower value; viability: measured here: HepG2 viability without parasites
# [2] = Cy5 fluorescence interference with SSB-bound oligo, artefact control for HCV NS3 helicase inhibitor project, biochemical, NIH Clinical Collection, E. coli SSB (AID 743268)
# [3] = test system: Hepatitis C virus NS3 helicase; test: HCV NS3 helicase inhibitors, primary screen, biochemical, fluorescence polarization, NIH Clinical Collection (AID 743270); conditions: NS3 helicase binding to Cy5-dT15 DNA, stronger effect = higher value, concentration not given here
# [4] = biological target: Single-stranded DNA-binding protein (Escherichia coli (strain K12)) (UniProt P0AGE0); test: E. coli SSB displacement from DNA, counter-screen for HCV NS3 helicase inhibitor project, biochemical, fluorescence polarization, NIH Clinical Collection (AID 743271; in the data active = inhibition above about 28%); conditions: stronger effect = higher value, concentration not given here
# [5] = fluorescence interference in NS3h assay format, artefact control for HCV NS3 helicase inhibitor project, biochemical, NIH Clinical Collection (AID 743272); conditions: fluorescence interference counterscreen, stronger effect = lower value;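 note: HCV NS3 helicase with a Cy5 labelled single stranded DNA probe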
# [6] = biological target: 6-phosphogluconate dehydrogenase, decarboxylating (Homo sapiens) (UniProt P52209); test: 6PGD enzyme inhibitors, primary screen, biochemical, human, recombinant enzyme, NADPH absorbance (AID 1159550;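 active = at least 20% inhibition of 6-phosphogluconate dehydrogenase activity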); conditions: recombinant 6PGD, NADPH absorbance 341 nm; at 10 µM; stronger effect = higher value
# [7] = biological target: Mitogen-activated protein kinase 7 (Homo sapiens) (UniProt Q13164); test: ERK5 transactivation activators in reporter cells, primary screen, cell-based, HTS (AID 1508626;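 active = luciferase signal above three times the same-plate solvent-only control wells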;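 note: luciferase driven by Gal4-ERK5 fusion binding five Gal4 sites before minimal TATA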); conditions: HeLa Gal4-ERK5 transactivation, 18 h, at 5 µM, stronger effect = higher value
# [8] = biological target: Calcium-dependent protein kinase 1 (Plasmodium falciparum (isolate 3D7)) (UniProt P62344); test: PfCDPK1 kinase inhibitors, biochemical, TCAMS library (AID 1159585; cut-off not given, nearly all actives have IC50 up to about 0.98 µM;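 note: inhibitors leave more ATP so luminescence rises with inhibition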); conditions: recombinant PfCDPK1, Kinase-Glo ATP depletion luminescence
# [9] = biological target: Plasmodium falciparum protein kinase 6 (PK6, PF3D7_1337100) (UniProt Q8IDW1); test: PfPK6 kinase inhibitors, biochemical, TCAMS library (AID 1159586); conditions: recombinant PfPK6, Kinase-Glo ATP depletion luminescence
# [10] = biological target: Protein kinase 7 (PK7), Plasmodium falciparum 3D7 (PF3D7_0213400) (UniProt Q7YTF7); test: inhibition of Plasmodium PK7 catalytic activity – biochemical, TCAMS antimalarial set, Kinase-Glo luminescence (AID 1159587); conditions: recombinant PfPK7, Kinase-Glo ATP depletion luminescence
# [11] = biological target: Calcium-dependent protein kinase 4 (Plasmodium falciparum (isolate 3D7)) (UniProt Q8IBS5); test: PfCDPK4 kinase inhibitors, biochemical, TCAMS library (AID 1159588; cut-off not given, nearly all actives have IC50 up to about 0.91 µM); conditions: recombinant PfCDPK4, Kinase-Glo ATP depletion luminescence
# [12] = biological target: ATP-dependent translocase ABCB1 (Homo sapiens) (UniProt P08183); test: MDR1 (ABCB1) efflux transporter inhibition, cell-based (AID 377; in the data active = fluorescence slope change above about 50%); conditions: MDR1-expressing cells, fluorescent substrate accumulation slope; stronger effect = higher value; concentration not given here
# [13] = hESC survival regulators, cell-based (AID 493140); conditions: human embryonic stem cell survival screen; stronger effect = higher value;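 note: cells exposed to compounds for four days before counting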
# Protein kinase 7 (PK7), Plasmodium falciparum 3D7 (PF3D7_0213400), sequence (Q7YTF7 1-343): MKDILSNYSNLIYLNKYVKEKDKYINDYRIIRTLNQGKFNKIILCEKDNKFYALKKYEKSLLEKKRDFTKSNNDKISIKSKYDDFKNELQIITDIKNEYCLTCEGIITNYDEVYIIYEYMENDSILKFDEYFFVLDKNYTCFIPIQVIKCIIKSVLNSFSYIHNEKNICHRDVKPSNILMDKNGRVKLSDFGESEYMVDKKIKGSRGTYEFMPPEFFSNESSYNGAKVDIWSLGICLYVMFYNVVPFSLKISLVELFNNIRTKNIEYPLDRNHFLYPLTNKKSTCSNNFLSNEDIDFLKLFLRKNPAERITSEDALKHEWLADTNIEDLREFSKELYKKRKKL
# Mitogen-activated protein kinase 7 (Homo sapiens), sequence (Q13164 whole entry, looked up, the tested form may be a part): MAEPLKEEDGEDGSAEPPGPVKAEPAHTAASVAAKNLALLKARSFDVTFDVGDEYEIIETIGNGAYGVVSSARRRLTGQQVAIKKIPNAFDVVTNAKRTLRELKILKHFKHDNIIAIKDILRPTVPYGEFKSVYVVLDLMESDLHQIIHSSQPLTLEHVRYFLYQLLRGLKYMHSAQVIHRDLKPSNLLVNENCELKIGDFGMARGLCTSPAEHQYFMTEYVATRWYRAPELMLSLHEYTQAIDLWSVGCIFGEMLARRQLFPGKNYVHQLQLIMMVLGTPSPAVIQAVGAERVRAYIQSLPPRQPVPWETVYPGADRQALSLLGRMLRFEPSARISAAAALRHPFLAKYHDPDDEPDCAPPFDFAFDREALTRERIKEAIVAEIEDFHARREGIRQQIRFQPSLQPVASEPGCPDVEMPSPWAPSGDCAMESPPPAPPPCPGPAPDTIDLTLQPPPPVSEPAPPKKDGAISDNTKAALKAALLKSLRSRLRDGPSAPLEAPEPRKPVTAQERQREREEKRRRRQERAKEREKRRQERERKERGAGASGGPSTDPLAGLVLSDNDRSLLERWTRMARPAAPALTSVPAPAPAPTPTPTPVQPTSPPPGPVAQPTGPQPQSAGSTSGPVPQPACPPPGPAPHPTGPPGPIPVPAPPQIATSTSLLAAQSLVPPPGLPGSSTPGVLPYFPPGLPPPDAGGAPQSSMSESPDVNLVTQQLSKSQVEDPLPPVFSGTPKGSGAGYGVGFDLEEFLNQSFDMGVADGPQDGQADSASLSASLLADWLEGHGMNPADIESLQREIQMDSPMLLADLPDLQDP
# Calcium-dependent protein kinase 1 (Plasmodium falciparum (isolate 3D7)), sequence (P62344 whole entry, looked up): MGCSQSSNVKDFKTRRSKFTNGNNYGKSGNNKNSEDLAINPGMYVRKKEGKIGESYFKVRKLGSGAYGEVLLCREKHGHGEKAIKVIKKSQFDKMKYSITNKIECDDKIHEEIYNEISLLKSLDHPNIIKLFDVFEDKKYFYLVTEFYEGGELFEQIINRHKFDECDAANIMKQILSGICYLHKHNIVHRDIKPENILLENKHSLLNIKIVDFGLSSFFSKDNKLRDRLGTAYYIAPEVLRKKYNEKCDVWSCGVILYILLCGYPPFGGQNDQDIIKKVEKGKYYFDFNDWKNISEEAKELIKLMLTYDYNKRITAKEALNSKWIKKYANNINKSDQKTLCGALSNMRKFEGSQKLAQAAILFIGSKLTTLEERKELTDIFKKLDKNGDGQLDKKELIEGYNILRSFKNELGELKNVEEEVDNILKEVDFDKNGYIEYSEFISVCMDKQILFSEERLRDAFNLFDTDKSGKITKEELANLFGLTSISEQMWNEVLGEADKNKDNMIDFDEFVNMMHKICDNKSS
# Plasmodium falciparum protein kinase 6 (PK6, PF3D7_1337100), sequence (Q8IDW1 1-305): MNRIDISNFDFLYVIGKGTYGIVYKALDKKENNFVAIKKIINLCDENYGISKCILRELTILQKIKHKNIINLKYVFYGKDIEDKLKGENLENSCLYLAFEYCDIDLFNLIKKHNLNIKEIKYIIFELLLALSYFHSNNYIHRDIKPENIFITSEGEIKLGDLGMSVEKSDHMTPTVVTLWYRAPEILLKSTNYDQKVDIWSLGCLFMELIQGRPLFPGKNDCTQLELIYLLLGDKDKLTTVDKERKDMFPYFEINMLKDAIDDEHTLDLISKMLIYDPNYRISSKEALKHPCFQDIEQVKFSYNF
# Calcium-dependent protein kinase 4 (Plasmodium falciparum (isolate 3D7)), sequence (Q8IBS5 whole entry, looked up): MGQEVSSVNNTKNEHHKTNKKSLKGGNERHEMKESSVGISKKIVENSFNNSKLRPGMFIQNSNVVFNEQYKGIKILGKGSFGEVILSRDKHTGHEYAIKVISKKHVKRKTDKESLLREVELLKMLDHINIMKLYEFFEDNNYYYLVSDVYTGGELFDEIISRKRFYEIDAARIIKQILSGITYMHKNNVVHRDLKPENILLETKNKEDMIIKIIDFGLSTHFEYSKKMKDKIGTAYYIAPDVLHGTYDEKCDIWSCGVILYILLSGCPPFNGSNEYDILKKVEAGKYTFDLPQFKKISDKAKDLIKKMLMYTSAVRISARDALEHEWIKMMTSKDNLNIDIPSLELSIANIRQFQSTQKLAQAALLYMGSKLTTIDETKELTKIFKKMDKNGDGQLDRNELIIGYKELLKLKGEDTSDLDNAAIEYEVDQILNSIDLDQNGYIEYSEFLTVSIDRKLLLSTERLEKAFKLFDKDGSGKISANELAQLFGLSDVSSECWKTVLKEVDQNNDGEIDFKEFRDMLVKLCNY
# 6-phosphogluconate dehydrogenase, decarboxylating (Homo sapiens), sequence (P52209 whole entry, looked up, the tested form may be a part): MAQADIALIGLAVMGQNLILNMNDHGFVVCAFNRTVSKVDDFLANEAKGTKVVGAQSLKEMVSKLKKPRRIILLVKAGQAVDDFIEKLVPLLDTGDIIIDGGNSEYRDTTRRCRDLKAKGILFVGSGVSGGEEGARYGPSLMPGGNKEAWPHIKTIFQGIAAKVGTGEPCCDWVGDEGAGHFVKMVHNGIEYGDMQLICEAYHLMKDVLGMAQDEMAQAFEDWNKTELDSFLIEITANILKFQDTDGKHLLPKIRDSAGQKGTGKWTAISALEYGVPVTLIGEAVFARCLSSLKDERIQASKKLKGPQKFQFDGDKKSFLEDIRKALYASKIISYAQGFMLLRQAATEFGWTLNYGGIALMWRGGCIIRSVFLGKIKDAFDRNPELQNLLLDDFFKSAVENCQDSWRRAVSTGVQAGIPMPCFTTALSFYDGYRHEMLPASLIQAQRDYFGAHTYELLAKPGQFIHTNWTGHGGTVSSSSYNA
# ATP-dependent translocase ABCB1 (Homo sapiens), sequence (P08183 whole entry, looked up): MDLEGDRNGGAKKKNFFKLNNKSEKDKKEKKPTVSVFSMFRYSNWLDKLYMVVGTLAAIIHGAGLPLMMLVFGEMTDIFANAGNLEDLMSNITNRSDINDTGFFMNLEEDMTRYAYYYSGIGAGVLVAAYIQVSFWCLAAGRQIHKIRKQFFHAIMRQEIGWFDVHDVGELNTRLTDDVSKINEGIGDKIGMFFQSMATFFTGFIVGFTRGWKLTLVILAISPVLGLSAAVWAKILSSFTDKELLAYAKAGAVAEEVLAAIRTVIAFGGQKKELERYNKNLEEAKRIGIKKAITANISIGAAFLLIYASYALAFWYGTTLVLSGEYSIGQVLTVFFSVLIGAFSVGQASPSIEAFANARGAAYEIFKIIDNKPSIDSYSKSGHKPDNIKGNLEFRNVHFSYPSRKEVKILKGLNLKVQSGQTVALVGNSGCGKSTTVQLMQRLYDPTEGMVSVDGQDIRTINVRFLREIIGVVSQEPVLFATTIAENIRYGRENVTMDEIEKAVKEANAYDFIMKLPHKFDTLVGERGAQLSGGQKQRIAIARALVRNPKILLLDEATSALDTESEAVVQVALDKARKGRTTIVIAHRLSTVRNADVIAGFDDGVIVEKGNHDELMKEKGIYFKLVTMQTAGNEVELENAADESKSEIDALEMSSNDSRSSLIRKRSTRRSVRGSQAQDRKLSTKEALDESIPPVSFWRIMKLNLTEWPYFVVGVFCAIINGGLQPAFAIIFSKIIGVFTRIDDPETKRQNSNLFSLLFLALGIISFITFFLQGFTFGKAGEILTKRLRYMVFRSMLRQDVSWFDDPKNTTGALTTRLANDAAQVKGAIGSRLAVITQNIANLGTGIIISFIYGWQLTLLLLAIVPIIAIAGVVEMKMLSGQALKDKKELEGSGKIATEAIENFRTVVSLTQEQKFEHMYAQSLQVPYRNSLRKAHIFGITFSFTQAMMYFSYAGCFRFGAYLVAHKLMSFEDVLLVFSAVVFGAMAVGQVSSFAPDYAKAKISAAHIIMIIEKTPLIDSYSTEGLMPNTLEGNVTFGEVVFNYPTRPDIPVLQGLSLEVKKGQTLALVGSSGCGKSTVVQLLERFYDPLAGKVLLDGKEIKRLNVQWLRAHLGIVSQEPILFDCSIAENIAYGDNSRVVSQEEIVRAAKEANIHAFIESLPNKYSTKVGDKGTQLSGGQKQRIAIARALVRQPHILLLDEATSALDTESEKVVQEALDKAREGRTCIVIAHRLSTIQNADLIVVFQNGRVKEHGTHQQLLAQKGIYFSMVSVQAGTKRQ
smiles,measurement,setting,value
CC=C1[C@H]2C=C(C)C[C@]1(N)c1ccc(=O)[nH]c1C2,parasite load remaining,[1],62.9% (inactive)
same,viability,[1],72.6%
same,fluorescence ratio,[2],0.99 (inactive)
same,inhibition,[3],-2.84% (inactive)
same,inhibition,[4],-1.97% (inactive)
same,fluorescence ratio,[5],0.96 (inactive)
same,inhibition,[6],-0.222% (inactive)
same,luciferase signal,[7],44 AU (inactive)
CC(C)=CCC/C(C)=C\CO,inhibition,[6],6.7% (inactive)
same,luciferase signal,[7],60 AU (inactive)
O=C(CCCCCCCCCCCCC1CCCC1)Nc1ccc(S(=O)(=O)c2ccc(NC(=O)CCCCCCCCCCCCC3CCCC3)cc2)cc1,parasite load remaining,[1],65.7% (inactive)
same,viability,[1],90.8%
same,inhibition,[6],6.93% (inactive)
same,luciferase signal,[7],32 AU (inactive)
COc1ccc(Nc2nc(N/N=C/c3cc(Cl)ccc3O)nc(Nc3ccccc3)n2)cc1,outcome,[8],inactive
same,outcome,[9],inactive
same,outcome,[10],inactive
same,outcome,[11],inactive
COc1ccc2nc(C)cc(N/N=C/c3cc(C)ccc3O)c2c1,outcome,[8],inactive
same,outcome,[9],inactive
same,outcome,[10],inactive
same,outcome,[11],inactive
O=C(O)CCSSc1cccc[n+]1[O-],outcome,[8],inactive
same,outcome,[9],inactive
same,outcome,[10],inactive
same,outcome,[11],inactive
CCOc1cc(/C=N/Nc2nc(C)cc(-n3nc(C)cc3C)n2)ccc1O,outcome,[8],inactive
same,outcome,[9],inactive
same,outcome,[10],inactive
same,outcome,[11],inactive
O/N=C1\CCc2cc(-c3nc(-c4cccc(OCCNCc5ccc(F)cc5)c4)[nH]c3-c3ccncc3)ccc21,outcome,[8],inactive
same,outcome,[9],inactive
same,outcome,[10],inactive
same,outcome,[11],inactive
CNC1C(O)C(OC2C(N)CC(N)C(OC3OC(CN)=CCC3N)C2O)OCC1(C)O (configuration not stated),fluorescence slope change,[12],28.9% (inactive)
same,survival,[13],9.33 (inactive)
same,parasite load remaining,[1],81.3% (inactive)
same,viability,[1],80.5%
same,inhibition,[6],0.544% (inactive)
CN(C)CCCOc1ccc(-c2nc(-c3ccc4c(c3)CC/C4=N\O)c(-c3ccncc3)[nH]2)cc1,outcome,[8],inactive
same,outcome,[9],inactive
same,outcome,[10],inactive
same,outcome,[11],inactive
Oc1ccc(/C=N/NC(=S)Nc2cccc3ccccc23)c(O)c1,outcome,[8],inactive
same,outcome,[9],inactive
same,outcome,[10],inactive
same,outcome,[11],inactive
